# Imprint erasure = induces erasure of genomic imprints in mouse ES cells. mouse ES Peg3-LacZ reporter, beta-gal luminescence, 40 h. actives 0.02% (n = 110,000). Potency, µM (highest dose often 60.7 µM), for the others: at the highest dose activity change, positive = activation, most hits filed as activators
#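 Imprint erasure is scored as LacZ activity from the silenced maternal Peg3 allele in feeder-free female ES cells cultured 40 h with LIF. Luminescence is normalized to in-plate negative controls and fitted to the Hill equation.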
# p53ts 39C kill = kills p53ts cells at the nonpermissive temperature. H1299-p53A138V viability at 39C, ATP luminescence, 24 h. Potency, µM (top dose mostly 46.1 µM), without a hit: at the top dose activity change, negative = cell killing, usual class: cytotoxic. actives 1.5% (n = 130,000). AID 902; further: on the % scale 0 is the no-effect control and ±100 the full control effect; nearly all actives have a fitted effect of over 55% in size
# FLuc inh = blocks Photinus pyralis firefly luciferase activity. P08659. purified firefly luciferase, luminescence, 8 min. Potency, µM (titrated, usually from 57.1 µM), inactives show at the highest dose activity change, negative = inhibition, actives largely listed as inhibitors. actives 2.2% (n = 72,000). AID 411; further: on the % scale 0 is the no-effect control and ±100 the full control effect; nearly all actives have a fitted effect of over 40% in size
# Target sequence (P08659 whole entry, looked up): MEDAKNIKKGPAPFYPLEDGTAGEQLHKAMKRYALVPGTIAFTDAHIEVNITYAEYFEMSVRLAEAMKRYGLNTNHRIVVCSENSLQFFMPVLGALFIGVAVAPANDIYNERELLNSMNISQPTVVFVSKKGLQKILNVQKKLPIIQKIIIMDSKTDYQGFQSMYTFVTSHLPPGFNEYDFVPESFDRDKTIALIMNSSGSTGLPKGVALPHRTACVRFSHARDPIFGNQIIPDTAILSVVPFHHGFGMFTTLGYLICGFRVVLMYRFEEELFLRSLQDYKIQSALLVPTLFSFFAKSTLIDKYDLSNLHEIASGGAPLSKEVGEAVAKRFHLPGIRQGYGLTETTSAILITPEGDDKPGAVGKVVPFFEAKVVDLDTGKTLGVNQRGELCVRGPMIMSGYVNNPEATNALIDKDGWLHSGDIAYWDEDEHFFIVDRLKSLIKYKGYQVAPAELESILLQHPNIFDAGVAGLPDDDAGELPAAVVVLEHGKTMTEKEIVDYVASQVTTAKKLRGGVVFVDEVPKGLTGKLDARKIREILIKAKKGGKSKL
#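 Luminescence read-out after 8 min at room temperature; enzyme reaction used luciferin plus 10 uM ATP (linear range) in imidazole buffer pH 7.2 with KCl, MgCl2, Tween 20 and BSA. Each sample was run as a titration.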
# IkB sig inh = IkB pathway inhibition in ABC-DLBCL cells | AID 445 | Potency, µM (titrated, usually from 57.1 µM), inactives show top-dose IkBa stabilization activation | ABC-DLBCL IkBa-CBG/CBR dual luciferase ratio, 4 h; response scale: scaled: untreated 0%, proteasome inhibitor 100% | actives 0.04% (n = 110,000); active means well fitted curve in the direction sought with a large enough effect in the signal ratio, not every such curve was filed as active; inconclusive means small, poorly fitted or top-dose-only effect, or a change in a side signal; the % refers to the signal ratio;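 further: the direction sought is a rising ratio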
#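 Luminescence ratio of IκBα-fused green versus native red beetle luciferase in OCI-Ly3 cells, 4 h post-doxycycline with compound; red signal alone, scaled from basal (0%) to zero light (-100%), flagged nonspecific or cytotoxic effects.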
# p53ts 32C kill = cytotoxicity in p53ts cells at permissive temperature. H1299-p53A138V at 32C, ATP luminescence viability, 24 h. Potency, µM (titrated, usually from 46.1 µM), without a hit: at the top dose activity change, negative = cytotoxicity, usual class: cytotoxic. actives 0.93% (n = 130,000). AID 924;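 further: 0% = DMSO and -100% = full killing by reference compound; nearly all actives have a fitted effect of over 55% in size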
#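 Viability by ATPlite luminescence after 24 h compound treatment (up to 46 uM) at the permissive 32C. Cells are H1299 carrying p53 A138V. Scale runs from DMSO basal to 100 uM tamoxifen as full kill; AC50 from Hill fits.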
# The depositor's hits bear a star; ? = inconclusive; / = no result given; [ ] = another dose, or the depositor's remark. The list is not random: actives were taken first. Their share in the collection is about 2.4%. Unless noted, the call rests on the fitted dose curve; in most records, active means well fitted curve in the direction sought with a large enough effect; inconclusive means small, poorly fitted or top-dose-only effect, or another doubt; inactive means no such curve, though single readings can be large; an effect the other way counts as inactive or inconclusive. Potency means the concentration at half of the fitted maximal effect.
SMILES,Imprint erasure,p53ts 39C kill,FLuc inh,IkB sig inh,p53ts 32C kill
CCCCNC(=O)Cn1c(=O)cc(C)c2c(C)nn(-c3cccc(Cl)c3C)c21,2%[10.9 µM],-3%,/,-3%,6%
NCCCCNS(=O)(=O)c1ccc2c(Cl)cccc2c1,-25%,-24%,4%,?,0%
COc1ccc(-n2nc3ccccc3n2)cc1,-27%,0%,-11%,-4%,0%
CCc1ccc(NS(=O)(=O)c2ccc3oc(=O)c4ncn(CC)c4c3c2)cc1,-4%[10.9 µM],13µM*,/,?,?
Cc1ccc(Oc2nc3ccccn3c(=O)c2/C=C(\C#N)c2nc3ccccc3s2)c(C)c1,5%[10.9 µM],7%,/,?,3%
COC(=O)c1c(SCC(=O)Nc2cc(OC)cc(OC)c2)[nH]c2ccc(C)cc2c1=O,-5%[10.9 µM],5µM*,/,?,-6%
CCCc1nnc(NC(=O)c2nc(S(=O)(=O)Cc3ccc(C)cc3)ncc2Cl)s1,-13%[10.9 µM],?,/,-1%,?
COc1ccc(-c2nnn3c2nc(NCc2ccccc2)c2ccccc23)cc1,-11%[10.9 µM],-13%,/,?,-4%
COc1ccc(C(=O)Nc2ccccc2C(N)=O)cc1,-68%,13µM*,13µM*,?,13µM*
COCCn1c(C)cc(C(=O)COC(=O)C23CC4CC(CC(O)(C4)C2)C3)c1C,5%,0%,13µM*,1%,-12%
CC(=O)c1cccc(NC(=O)c2cc3ccccn3n2)c1,-72%,13µM*,3.2µM*,?,13µM*
Cc1cc(C)c2c(C)c(C(=O)N3CCC(c4nc5ccccc5s4)CC3)oc2c1,-6%[10.9 µM],3%,/,?,-8%
COC(=O)c1c(-c2cccnc2)csc1NC(=O)c1cc(C)on1,-26%,-30%,13µM*,?,?
CC(=O)Nc1ccc(NC(=O)c2nc(S(=O)(=O)Cc3ccc(F)cc3)ncc2Cl)cc1,-37%[10.9 µM],10µM*,/,0%,-18%
COc1cccc2cc(C(=O)Nc3ccc(CC(=O)O)cc3)c(=O)oc12,-52%[10.9 µM],7.9µM*,/,?,5µM*
O=C(c1cc2c(s1)-c1ccccc1OC2)N1CCCC1,-36%,-24%,13µM*,?,?
COC(=O)c1[nH]c2cc(OC)c(OC)cc2c1NC(=O)c1cccc(OC)c1,-11%,?,7.9µM*,2%,?
CCc1ccc2nc(N3CCN(C(=O)c4ccco4)CC3)sc2c1,-7%[10.9 µM],?,/,-1%,7%
Cc1ccc(NC(=O)/C=C/c2ccc(C)o2)c(C)c1,-10%[10.9 µM],-12%,/,5%,-8%
CCOC(=O)c1c(C)[nH]c(C(=O)Nc2ccc3c(c2)OCO3)c1C,-72%,?,13µM*,3%,-21%
S=c1nc[nH]c2nc[nH]c12,4%,7.9µM*,/,/,?
Cc1ccc(CNc2ncnc3c2cnn3-c2ccc(Cl)cc2)cc1,-14%[10.9 µM],-19%,/,-5%,0%
O=C(Nc1ccccc1O)c1ccc(Cl)cc1,-53%,?,16µM*,8%,?
O=C(CSc1nnc(SCc2ccc(Cl)cc2)s1)N1CCOCC1,-12%,?,13µM*,?,?
COc1ccc(Br)c2c1-c1nc(NC(=O)c3cccc(C)c3)sc1C2,-10%[10.9 µM],10%,/,?,11%
SMILES,Imprint erasure,p53ts 39C kill,FLuc inh,IkB sig inh,p53ts 32C kill
O=C(NC1=NCCS1)c1csc2ccccc12,/,?,/,/,13µM*
CCOc1ccc(OCc2cccc(C(=O)O)c2)cc1,-95%,2µM*,0.79µM*,?,2.5µM*
CCC(=O)Nc1cccc(NC(=O)c2ccc3c(c2)OCCO3)c1,-52%,?,16µM*,3%,?
COCCn1c(-c2ccc(Cl)cc2)cnc1SCC(=O)NCc1cccs1,-12%,25µM*,4%,?,?
O=C(NCC(c1ccco1)S(=O)(=O)c1ccc(Cl)cc1)c1ccccc1F (stereo not given),4%[10.9 µM],-9%,/,?,-8%
Cc1cccc2cc3c(N)c(C(=O)N4CCOCC4)sc3nc12,-58%,?,16µM*,1%,-2%
C=CCNc1ncnc2c1cnn2-c1ccc(Cl)cc1,-24%,-28%,2.5µM*,?,?
O=c1cc(-c2ccccc2)oc2cc(O)cc(O)c12,-59%,?,13µM*,?,?
